Data as given in PubChem BioAssay (NCI).
Compounds without any hit were thinned out: in the full panel of roughly 83,000, 20% have a hit.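 The test compound was applied at a single concentration to cells in 96-well plates for 48 hours, and percent growth was recorded.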 Activity calls are given as the source filed them. How the source made its calls: active means growth percent below 10; inactive means the rest.

What was measured:
Experiment in all cases: NCI-60 one-dose screen, 48 h (100 = growth as untreated, 0 = no growth, -100 = all killed)
Conditions in all cases: 10 µM unless noted
[1] = tested on: SR leukemia
[2] = tested on: OVCAR-8 ovarian
[3] = tested on: OVCAR-5 ovarian
[4] = tested on: OVCAR-4 ovarian
[5] = tested on: SK-OV-3 ovarian
[6] = tested on: IGROV1 ovarian
[7] = tested on: OVCAR-3 ovarian
[8] = tested on: HS 578T breast
[9] = tested on: NCI/ADR-RES ovarian
[10] = tested on: T-47D breast
[11] = tested on: BT-549 breast
[12] = tested on: MDA-MB-435 melanoma
[13] = tested on: SW-620 colon
[14] = tested on: MCF7 breast
[15] = tested on: HCT-116 colon
[16] = tested on: HCC-2998 colon
[17] = tested on: KM12 colon

Measured: growth

COc1ccc(/C=C(/C#N)n2nnc3cccc(F)c32)cc1
active: [1] 7.75% | [7] -18.6% | [8] -16.4% | [9] -29.6% | [10] 9.54% | [12] -56.4% | [17] 5.54%
inactive: [2] 10.7% | [3] 19.7% | [4] 29.9% | [5] 29% | [6] 34.4% | [11] 20.3% | [13] 11.9% | [14] 17.1% | [15] 10.1% | [16] 36%

Cc1ccc(-c2nc(N3CCN(C(=O)c4ccc(OC(F)(F)F)cc4)CC3)c3ccccc3n2)cc1
inactive: [1] 78.5% | [2] 90.3% | [3] 97.8% | [4] 106% | [5] 99.3% | [6] 85.6% | [7] 93.9% | [8] 79.1% | [9] 84.4% | [10] 61.7% | [11] 91.9% | [12] 92.5% | [13] 97% | [14] 92.9% | [15] 85.3% | [17] 93%

O=C(Nc1c2ccccc2nc2ccccc12)c1ccccc1CN1C(=O)c2ccccc2C1=O
inactive: [1] 30.5% | [2] 31.3% | [3] 40.1% | [4] 44.8% | [5] 35.6% | [6] 21.4% | [7] 34.1% | [8] 21% | [9] 29.3% | [10] 33.4% | [11] 76.2% | [12] 30.3% | [13] 15.5% | [14] 10.3% | [15] 16.1% | [17] 26%

NCCNc1nc2ccccc2c2c(=O)c3cccc(F)c3sc12
inactive: [1] 12.3% | [2] 46.5% | [3] 81.8% | [4] 48.3% | [5] 78.8% | [6] 48% | [7] 53.1% | [8] 67.6% | [9] 53.9% | [10] 70.7% | [11] 98.5% | [12] 58.5% | [13] 17.7% | [14] 45.1% | [15] 15.1% | [16] 15.5% | [17] 34.3%

Oc1c(I)cc(I)cc1CNCCCN(Cc1ccccn1)Cc1ccccn1
active: [1] 4.38% | [2] -11.2% | [3] -44.9% | [4] -94.3% | [5] -73% | [6] -79.5% | [7] -69.9% | [8] -21.7% | [9] -17.1% | [10] -57% | [11] -73.2% | [12] -90.7% | [13] -61.9% | [14] -56.3% | [15] -87% | [16] -82.5% | [17] -85.1%

CS(=O)(=O)N(c1cc(-c2ccc3ncnc(Nc4ccc(F)c(Cl)c4)c3c2)cnc1Cl)S(C)(=O)=O
active: [6] -22.3% | [8] -1.88% | [10] -11%
inactive: [1] 47.5% | [2] 66.1% | [3] 30.6% | [4] 65.7% | [5] 14.6% | [7] 36.1% | [9] 69% | [11] 22% | [12] 43.8% | [13] 46.3% | [14] 12% | [15] 45.1% | [16] 45.1% | [17] 67.1%

N[C@@H](Cc1ccccc1)[C@@H](O)C(=O)NCc1ccc(F)cc1
inactive: [1] 95.1% | [2] 104% | [3] 98.7% | [4] 103% | [5] 120% | [6] 107% | [7] 117% | [8] 104% | [9] 110% | [10] 113% | [11] 105% | [12] 101% | [13] 103% | [14] 94.9% | [16] 113% | [17] 102%

O=C(N/N=C/[C@H](O)[C@@H](O)[C@@H](O)[C@H](O)CO)c1ccc(NC(=O)c2cccnc2)cc1
inactive: [1] 103% | [2] 105% | [3] 106% | [4] 102% | [5] 108% | [6] 110% | [7] 120% | [8] 108% | [9] 106% | [10] 100% | [11] 106% | [12] 106% | [13] 108% | [14] 94.8% | [15] 108% | [16] 117% | [17] 106%

CCOC(=O)CCN(C(=O)Nc1ccccc1)C1CCCCC1
inactive: [1] 129% | [2] 128% | [3] 87.4% | [4] 113% | [5] 112% | [6] 93.2% | [7] 118% | [8] 107% | [9] 106% | [10] 104% | [11] 118% | [12] 106% | [13] 102% | [14] 98.4% | [15] 102% | [17] 108%

Cc1cccc2c(=O)c3c(sc12)c(NCc1ccccc1)nc1ccccc13
inactive: [1] 74.4% | [2] 100% | [3] 75.6% | [4] 87.6% | [5] 88.7% | [6] 74.3% | [7] 106% | [8] 98.7% | [9] 97.2% | [10] 48.4% | [11] 101% | [12] 109% | [13] 95.5% | [14] 27.2% | [15] 77% | [17] 84.5%

O=C1c2cccc3cccc(c23)C(=O)N1N1C(=O)c2cccc3c(NC4CCCCC4)ccc(c23)C1=O
inactive: [1] 90.2% | [2] 96.2% | [3] 90.6% | [4] 96.8% | [5] 92.1% | [6] 102% | [7] 105% | [8] 103% | [9] 95.4% | [10] 88.4% | [11] 97.8% | [12] 102% | [13] 98.7% | [14] 88.8% | [15] 98.9% | [16] 108% | [17] 99.5%

Cn1cc(-c2cc3ncnc(Nc4ccc(CC(=O)Nc5cc(C(C)(C)C)nn5C)cc4)c3s2)cn1
inactive: [2] 35.9% | [3] 102% | [4] 28.1% | [5] 29.3% | [6] 28.9% | [7] 61.4% | [8] 32.3% | [9] 101% | [10] 12.1% | [11] 45.7% | [12] 58.4% | [13] 63% | [14] 54.8% | [15] 39.2% | [16] 80.8% | [17] 16.7%
active: [1] 8.15%

COc1ccc(C2C(N)=NNC2c2cccc(O)c2)cc1 (stereo not given)
inactive: [1] 81.2% | [2] 93.8% | [3] 107% | [4] 108% | [5] 98.9% | [6] 90.6% | [7] 106% | [8] 110% | [9] 99.1% | [10] 101% | [11] 87.5% | [12] 100% | [13] 109% | [14] 96.6% | [15] 104% | [16] 122% | [17] 92.8%

NC1=NC(c2cccc(Br)c2)c2sc3ccc(Cl)cc3c2N1 (stereo not given)
inactive: [1] 77.6% | [2] 102% | [3] 103% | [4] 93.5% | [5] 92.1% | [6] 77% | [7] 99.2% | [8] 104% | [9] 103% | [10] 88.8% | [11] 122% | [12] 98.2% | [13] 103% | [14] 75.4% | [15] 97.9% | [16] 114% | [17] 93.7%

O=[N+]([O-])c1ccc(Oc2nc(Nc3ccc(O[C@H]4CO[C@H]5[C@@H]4OC[C@@H]5O)c(Cl)c3)ncc2F)c(Cl)c1
inactive: [1] 10.5% | [2] 32.5% | [3] 43.2% | [4] 34.4% | [7] 31.1% | [9] 81.3% | [10] 11.9% | [11] 31.8% | [12] 10.9% | [13] 35.7% | [14] 21.2% | [15] 25% | [16] 69.3% | [17] 11.2%
active: [5] 9.64% | [6] -13% | [8] -2.68%

COc1cccc2c(=O)c3c(sc12)c(N1CCNCC1)nc1ccccc13
inactive: [2] 53.2% | [3] 94.9% | [5] 83% | [6] 63.3% | [8] 89.5% | [9] 73.2% | [10] 85.5% | [11] 97.6% | [12] 54.7% | [14] 53.2% | [16] 11.1% | [17] 46.3%
active: [1] -33.9% | [4] -41.4% | [7] -43.8% | [13] -39.2% | [15] -52.4%

Cc1cc(-c2cc(C)c(N)cc2C)c(C)cc1N
inactive: [1] 45.5% | [2] 103% | [3] 97.2% | [4] 117% | [5] 95.7% | [6] 109% | [7] 107% | [8] 107% | [9] 100% | [10] 90.4% | [11] 92.3% | [13] 100% | [14] 80.7% | [15] 78.8% | [16] 104% | [17] 75.2%
active: [12] 6.88%

CCCCn1c(=O)c(-c2cc(-c3ccc(Cl)cc3)nc(-c3ccc(Cl)cc3)c2)cc2cc(C)ccc21
inactive: [1] 109% | [2] 100% | [3] 100% | [4] 110% | [5] 115% | [6] 96.4% | [7] 112% | [8] 99.1% | [9] 104% | [10] 95.8% | [11] 103% | [12] 104% | [13] 99.6% | [14] 97.6% | [15] 99.8% | [17] 102%
